{"source": "paper PMC5540273", "about": "(PLoS ONE, 2017);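 note: KINOMEscan kinase panel screen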"}
{"test_system": "TBK1", "conditions": "concentration: 1 μM, replicates: in singlicate; n = 1", "units": {"%Inh": "%"}}
{"smiles": "c1ccc(Oc2ccc(Nc3ccnc4cc(-c5ccc(CNCCN6CCOCC6)o5)ccc34)cc2)nc1", "note": "[GW567145]", "%Inh": 1}
{"smiles": "Cn1cc(-c2[nH]c3cc(NC(=O)[C@H](N)C4CCCCC4)cc4c3c2C=NNC4=O)cn1", "%Inh": 82}
{"smiles": "O=C(Nc1cccc(-c2nn3ccccc3c2-c2ccnc(Nc3cccc(F)c3)n2)c1)c1c(F)ccc(F)c1Cl", "note": "[GSK357952]", "%Inh": 3}
{"smiles": "Cc1ccc(C)c(NC(=O)NC2CCN(c3ccnc(Nc4ccc(F)cc4)n3)C2)c1", "note": "(stereo not drawn) [GSK1379720]", "%Inh": 0}
{"smiles": "O=C(Nc1n[nH]c2cc(-c3ccoc3)ccc12)C1CC1", "note": "[SB-738481]", "%Inh": 15}
{"smiles": "COc1cccc(C(=O)Nc2cccc(Oc3ccc4nc(NC(=O)C5CC5)cn4n3)c2)c1", "%Inh": 48}
{"smiles": "Cc1ccc(S(=O)(=O)Nc2ccc(Nc3nccc(Nc4cccc5[nH]ncc45)n3)cc2)cc1", "note": "[GSK581271]", "%Inh": 9}
{"smiles": "CN(C)Cc1ccc(-c2ccc3c(Nc4ccc(Oc5ccccn5)cc4)ccnc3c2)o1", "note": "[GW567148]", "%Inh": 7}
{"smiles": "Nc1ncc(-c2ccc3nccc(-c4ccncc4)c3c2)cc1S(=O)(=O)N1CCOCC1", "note": "[GSK1627798]", "%Inh": 10}
{"smiles": "CC(=O)Nc1nc2cnc(Nc3cc(NC(=O)c4cccc(C5(C#N)CC5)c4Cl)ccc3C)nc2s1", "%Inh": 0}
{"smiles": "Cl.Cl.NCC(NC(=O)c1cc(-c2ccccc2)c(-c2ccnc3[nH]ccc23)s1)c1ccccc1", "note": "(stereo not drawn) [GSK1321561]", "%Inh": 24}
{"smiles": "COc1cccc(C2=C(Nc3ccc(Cl)c(C(=O)O)c3)C(=O)NC2=O)c1", "note": "[SB-390769]", "%Inh": 100}
